The results in this text go back to PubChem BioAssay (NCI).

The panel holds about 83,000 compounds, 20% with a hit somewhere; the sample as a whole holds those more often.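 Percent growth is the endpoint: 0 to 100 indicates growth inhibition (40 means 60% inhibition), 0 means no net growth, and negative values indicate cell death.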 A number with no mark means an inactive call. Active and inactive are the calls of the source. How the source made its calls: active means growth percent below 10; inactive means the rest.

The assay relates to DU-145 prostate. In words: NCI-60 one-dose screen, 48 h (100 = growth as untreated, 0 = no growth, -100 = all killed). Conditions: 10 µM unless noted.
Take `CCCC[C@H](NC(=O)[C@H]1CCCCN1C)C(=O)N(C)[C@H](C[C@@H](OC(C)=O)c1nc(C(=O)N[C@@H](Cc2ccccc2)C[C@H](C)C(=O)OCC)cs1)C(C)C`: the growth is 16.2%.
As for `O=C([O][Hg][CH2]C1OCCOC1[CH2][Hg][O]C(=O)c1ccccc1)c1ccccc1` (stereo not drawn), the figure is 90.1%.
As for `Cn1cc(-c2csc(-c3cn(CCN4CCOCC4)c4ccccc34)n2)c2cccnc21`, the figure is 89.1%.
Consider `O=C(O)c1c(Cl)n(Cc2ccc(O)cc2)c2ccc(O)cc12`, for which the growth is 111%.
As to `CCCCCCCCCCCCCCCCCCOc1ccccc1COP(=O)(O)OOCC[N+](C)(C)C`, the growth is 9.26% (active).
As to `CC(C)(C)N1CC1C#N` (stereo not drawn), the growth is 105%.
On to `COC(=O)[C@@H](C)C[C@H](Cc1ccc2ccccc2c1)NC(=O)c1csc([C@@H](C[C@H](C(C)C)N(C)C(=O)[C@@H](NC(=O)[C@H]2CCCCN2C)C(C)C)OC(C)=O)n1`, for which the growth is 46.6%.
As to `CCCCC1(CCC)C(=O)NC(=S)NC1=O`, the growth is 119%.
Turning to `Nc1ccc(Cl)cc1`, the growth is 102%.
For `COc1ccc([As]=[As]c2ccc(OC)c(NCS(=O)(=O)O)c2)cc1NCS(=O)(=O)O` (stereo not drawn), the growth was 43.1%.
`CC1(C)C(C(=O)c2cn(CCCCF)c3ccccc23)C1(C)C`: the growth is 105%.
As for `O=[N+]([O-])c1ccc([Se]C2CCCCC2Cl)c([N+](=O)[O-])c1` (stereo not drawn), the figure is 82.1%; as for `COP(=O)(OC)C(O)c1ccc(Cl)cc1` (stereo not drawn), 97.9%; as for `Cc1cnc(/C=C/C(=O)O)cc1-c1cc2c(cc1C)C(C)(C)CCC2(C)C`, 95.7%.
Then `COC(=O)[C@H](C[C@H](Cc1ccccc1)NC(=O)c1csc([C@@H](C[C@H](C(C)C)N(C)C(=O)[C@@H](NC(=O)[C@H]2CCCCN2C)C(C)C)OC(C)=O)n1)NC(=O)OCc1ccccc1`, with -18.2% [8.5 µM] (active); and `Cc1ccc2c(C(C[N+](=O)[O-])c3cccs3)c(-c3ccccc3)[nH]c2c1` (stereo not drawn), with 28.1%.
As for `CCOC(=O)[C@@H](C)C[C@H](Cc1ccccc1)NC(=O)c1csc([C@@H](C[C@H](C(C)C)N(C)C(=O)[C@@H](NC(=O)[C@H]2CCCCN2C)C(C)(C)C)OC(C)=O)n1`, the figure is 2.47% (active); as for `NC(=O)C(Br)c1ccccc1` (stereo not drawn), 103%.
On to `CC(=O)O[C@H](C[C@H](C(C)C)N(C)C(=O)[C@@H](NC(=O)[C@H]1CCCCN1C)C(C)C)c1nc(C(=O)N[C@@H](Cc2ccccc2)C[C@H](C)C(=O)O)c(CCOCc2ccccc2)s1`, for which the growth was -9.34% (active).
As for `O=NN1CCCc2cccc(O)c21`, the figure is 10.8%; as for `C#C[C@]1(OC(=O)CCCCCC)CC[C@H]2[C@@H]3CCC4=CC(=O)CC[C@@H]4[C@H]3CC[C@@]21C`, 72.1%.
As for `CC(=O)OC1C(OC/C2=C/C3[C@@H](C(C)C)CC=C(C)[C@@H]3CC(OC(=O)/C=C/c3cn(C)cn3)[C@]3(C)C=C[C@@]2(O)O3)OCC(O)C1O` (stereo partly drawn), the figure is -10.2% (active); as for `COC1CC2c3ccccc3C1C(C)=[N+]2C` (stereo not drawn), 110%; as for `NC(=O)CNc1ccc([As]=[As]c2ccc(NCC(N)=O)cc2)cc1` (stereo not drawn), 60.3%.
In the case of `CCCCCN(CCCCC)CC(O)c1cc(Cl)ccc1OC` (stereo not drawn), the growth was 40.1%.
With `ClC1=C(Cl)C(Cl)(C2(Cl)C(Cl)=C(Cl)C(Cl)=C2Cl)C(Cl)=C1Cl`, the growth is -43.1% (active).
Then `CCOC(=O)[C@@H](C)C[C@H](Cc1ccccc1)NC(=O)c1nc([C@@H](C[C@H](C(C)C)N(C)C(=O)[C@@H](NC(=O)[C@H]2CCCCN2C)C(C)C)OC(C)=O)sc1CCOCc1ccccc1`, with -27.3% (active); and `COC(=O)N[C@H]1CCc2c(Br)c(OC)c(OC)c(OC)c2-c2ccc(SC)c(=O)cc21`, with -1.4% (active); and `O=C(CC1(O)C(=O)Nc2ccc(Br)cc21)c1ccc(C(=O)NCC2CCC3(CC2)OOC2(CCCCC2)OO3)cc1` (stereo not drawn), with 59.1%.
In the case of `C=C1C(=O)O[C@H]2[C@H]1CC/C(COC(=O)C(=O)c1cn(Cc3ccccc3)c3ccccc13)=C\CC[C@@]1(C)O[C@@H]21`, the growth was -54.1% (active).
Then `O=C1C2C(C(=O)[N]1[Hg][c]1cccs1)C1(Cl)C(Cl)=C(Cl)C2(Cl)C1(Cl)Cl` (stereo not drawn), with 53.8%; and `O=C1CN=C(c2ccc(Cl)cc2)c2sccc2N1`, with 109%.
For the compound `O=C1NC(=O)C(=Cc2cccn2CCCCCn2c3ccccc3c(=O)c3ccccc32)C(=O)N1`, the growth was 113%.
For `Nc1c(F)cc(-c2nc3cc(F)ccc3[se]2)cc1Br`, the growth was 98.8%.
As for `O=[N+]([O-])CC(c1ccccc1Cl)c1c(-c2ccccc2)[nH]c2ccccc12` (stereo not drawn), the figure is 43.7%; as for `CC(CO)NC1CCCCC1` (stereo not drawn), 105%; as for `OCCNC(Cc1ccccc1)c1ccc2c(c1)OCO2` (stereo not drawn), 101%.
With `Clc1cccc(N2COOC3(OOC2)C2CC4CC(C2)CC3C4)c1`, the growth was 89.6%.
